The supplement of paper PMC8728848
The entries come from a sample that favours the strongest signals as a whole.

Key:
Assay in all cases: glycan array binding signal (z-score within array); higher = stronger binding
Settings in all cases: glycan notation: IUPAC condensed, linker removed
[1] = biological target: GlcNAc(b1-3)Gal(b1-4)GlcNAc(b1-3)Gal(b1-4)GlcNAc(b1-3)GalNAc
Outline: (§1)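 Arrays were curated from the Consortium for Functional Glycomics database, 3228 in total, and kept only where the protein sequence was available. Binding is expressed as a within-array Z-score. This score was averaged across arrays of the same protein sequence at different concentrations or buffers and across linkers, and negative values can be read as non-binding.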

[2] = biological target: GlcNAc(b1-4)[GlcNAc(b1-6)]GalNAc
Outline: as §1

GlcNAc(b1-6)GalNAc = biological target: GlcNAc(b1-6)GalNAc
Outline: as §1

[3] = biological target: Man(a1-2)Man(a1-6)[Man(a1-3)]Man(a1-6)[Man(a1-2)Man(a1-2)Man(a1-3)]Man
Outline: as §1

Man(b1-4)GlcNAc = biological target: Man(b1-4)GlcNAc
Outline: as §1

[4] = biological target: Neu5Ac(a2-3)Gal(b1-3)GlcNAc(b1-2)Man(a1-3)[GlcNAc(b1-4)][Neu5Ac(a2-3)Gal(b1-3)GlcNAc(b1-2)Man(a1-6)]Man(b1-4)GlcNAc(b1-4)GlcNAc
Outline: as §1

[5] = biological target: Neu5Ac(a2-3)Gal(b1-4)GlcNAc(b1-2)Man(a1-3)[Neu5Ac(a2-3)Gal(b1-4)GlcNAc(b1-2)Man(a1-6)]Man(b1-4)GlcNAc(b1-4)GlcNAc
Outline: as §1

[6] = biological target: Neu5Ac(a2-3)Gal(b1-4)GlcNAc(b1-3)Gal(b1-4)GlcNAc(b1-3)Gal(b1-4)GlcNAc(b1-2)Man(a1-3)[Neu5Ac(a2-3)Gal(b1-4)GlcNAc(b1-3)Gal(b1-4)GlcNAc(b1-3)Gal(b1-4)GlcNAc(b1-2)Man(a1-6)]GalNAc
Outline: as §1

[7] = biological target: Neu5Ac(a2-3)Gal(b1-4)GlcNAc(b1-6)GalNAc
Outline: as §1

[8] = biological target: Neu5Ac(a2-3)[GalNAc(b1-4)]Gal(b1-4)Glc
Outline: as §1

[9] = biological target: Neu5Ac(a2-6)Gal(b1-4)GlcNAc(b1-2)Man(a1-3)Man(b1-4)GlcNAc(b1-4)GlcNAc
Outline: as §1

[10] = biological target: Neu5Ac(a2-6)Gal(b1-4)GlcNAc(b1-2)Man(a1-3)[Neu5Ac(a2-3)Gal(b1-4)GlcNAc(b1-2)Man(a1-6)]Man(b1-4)GlcNAc(b1-4)GlcNAc
Outline: as §1

[11] = biological target: Neu5Ac(a2-6)Gal(b1-4)GlcNAc(b1-3)Gal(b1-4)GlcNAc(b1-3)Gal(b1-4)GlcNAc(b1-2)Man(a1-3)[Neu5Ac(a2-6)Gal(b1-4)GlcNAc(b1-3)Gal(b1-4)GlcNAc(b1-3)Gal(b1-4)GlcNAc(b1-2)Man(a1-6)]GalNAc
Outline: as §1

[12] = biological target: Neu5Ac(a2-6)Gal(b1-4)GlcNAc(b1-6)[Gal(b1-3)GlcNAc(b1-3)]Gal(b1-4)Glc
Outline: as §1

[13] = biological target: Neu5Ac(a2-6)GlcNAc(b1-4)GlcNAc
Outline: as §1

[14] = biological target: Neu5Ac(a2-8)Neu5Ac(a2-3)Gal(b1-3)GalNAc(b1-4)[Neu5Ac(a2-3)]Gal(b1-4)Glc
Outline: as §1

[15] = biological target: Neu5Ac(a2-8)Neu5Ac(a2-3)[Gal(b1-3)GalNAc(b1-4)]Gal(b1-4)Glc
Outline: as §1

B1: AFL6 (Aspergillus fumigatus), Q4WKJ1 (protein)
chain: MSFHLTAEDIRIEDGHRLVARLRNADGDLQDASIDLNTCLGNDNGHFQWDGVDFSHSAQDVHFAIEGGGQVPVLRAQLANQDGEFQDADVNLSERIENINGEFVFH
glycan array binding signal (z-score) [1]: -0.176 | glycan array binding signal (z-score) [2]: -0.154 | glycan array binding signal (z-score) (GlcNAc(b1-6)GalNAc): -0.476 | glycan array binding signal (z-score) [3]: -0.466 | glycan array binding signal (z-score) (Man(b1-4)GlcNAc): -0.133 | glycan array binding signal (z-score) [4]: -0.296 | glycan array binding signal (z-score) [5]: 0.029 | glycan array binding signal (z-score) [6]: 4.83 | glycan array binding signal (z-score) [7]: 0.04 | glycan array binding signal (z-score) [8]: 0.054 | glycan array binding signal (z-score) [9]: 0.065 | glycan array binding signal (z-score) [10]: -0.35 | glycan array binding signal (z-score) [11]: 3.09 | glycan array binding signal (z-score) [12]: 0.854 | glycan array binding signal (z-score) [13]: -0.135 | glycan array binding signal (z-score) [14]: -0.5 | glycan array binding signal (z-score) [15]: -0.306
